Rows were chosen to be rich in hits. Some 3% of all compounds tested hit in one or more screens of this group.
HEK293 viab – counter-screen for SNCA expression inhibitors: cell viability | Potency, µM (doses to about 57.1 µM), for inactives: at the highest dose activity change, negative = cytotoxicity, usual class: cytotoxic | HEK-293-SNCA-luc viability, GF-AFC fluorescence, 24 h | actives 0.12% (n = 150,000);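 further: potency means the concentration at half of the fitted maximal effect; 0% = DMSO-treated cells and -100% = medium-only wells without cells; nearly all actives have a fitted effect of over 30% in size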
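HEK-293-SNCA-luc cells (1500/well) plated 24 h, then exposed 24 h to a dilution series; GF-AFC added 30 min at 37C, fluorescence 405/540 nm; normalised to medium-only and DMSO wells, Hill fit.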
IP6K1 inh – blocks human inositol hexakisphosphate kinase 1; activity change, % (series mostly up to about 58 µM); actives 0.81% (n = 140,000); IP6K1 kinase, ADP-Glo luminescence, 2 h; stronger effect = lower value; Q92551; AID 1645851; in the data active means activity change below about -25%; further: on the % scale 0 is the no-effect control and ±100 the full control effect
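ADP-Glo luminescence measures ADP made by human IP6K1 during a 2 h RT reaction with ATP/IP6 (mix at 1.3 mM/130 uM); top library doses 57.5 and 19.1 uM final.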
SNCA expr inh – inhibitors of alpha-synuclein (SNCA) gene expression. HEK-293 SNCA-luciferase knock-in, luminescence, 24 h. Potency, µM (titrated, usually from 57.2 µM), without a hit: top-dose activity change, negative = inhibition, hits mostly inhibitors. actives 0.17% (n = 140,000). AID 1671194;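 further: potency means the concentration at half of the fitted maximal effect; plate controls were DMSO cells for no effect and cell-free wells for full effect; nearly all actives have a fitted effect of over 45% in size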
KDM5B inh – KDM5B demethylase inhibition | Potency, µM (doses to about 57.7 µM), usual class: inhibitors | Q9UGL1 | actives 2.6% (n = 220,000) | KDM5B demethylase, FDH-coupled NADH fluorescence (FDH is formaldehyde dehydrogenase); further: potency means the concentration at half of the fitted maximal effect; 0% is about no effect; nearly all actives have a fitted effect of over 70% in size
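Measured: NADH fluorescence change, 30 min, RT. System: KDM5BΔAP 200 nM final, H3K4me3 peptide, α-KG, Fe(II), ascorbate, NAD⁺ plus FDH, pH 7.5 HEPES. Compounds: titrated, 10 min pre-incubation with enzyme.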
IP6K1 conf – human IP6K1 inhibition, confirmatory; shares compounds with IP6K1 inh; recombinant IP6K1 kinase, ADP-Glo luminescence, 2 h; Potency, µM (series often up to 49 µM), for the others: at the highest dose activity change, negative = inhibition, most hits filed as inhibitors; actives 13% (n = 1,200); AID 1645852; further: potency means the concentration at half of the fitted maximal effect; on the % scale 0 is the no-effect control and ±100 the full control effect; nearly all actives have a fitted effect of over 65% in size
* = called active by the depositor; i = inactive; ? = inconclusive; nt = no result given; [ ] = remark or other dose. Unless noted, the call rests on the fitted dose curve; in most records, active means well fitted curve in the direction sought with a large enough effect; inconclusive means small, poorly fitted or top-dose-only effect, or another doubt; inactive means no such curve, though single readings can be large; an effect the other way counts as inactive or inconclusive.

SMILES	HEK293 viab	IP6K1 inh	SNCA expr inh	KDM5B inh	IP6K1 conf
O=C(Cc1ccccn1)NCCNC(=O)c1ccc(-c2cncnc2)cc1	nt	4	nt	nt	nt
COCCCNc1nc(NCc2ccc(C)cc2)c2cnn(C)c2n1	-11%	-36*	-3%	?	-8%
CCC1=C(C(=O)OC)C(c2cccc(C)c2)N2C(CC(=O)N3CCCCC3C)=CSC2=N1 (stereo not given)	-12%	12	1%	?	nt
Cc1cccc(NC(=O)Cn2nnc(C(=O)Nc3ccc(F)c(Cl)c3)c2N)c1	-13%	-34*	3%	i	-17%
CCCN(CCC)c1ccc(NS(=O)(=O)c2ccc(C(C)=O)cc2)cc1C(=O)O	nt	nt	nt	i	nt
COc1ccc(-c2ccc3nc(-c4ccc(F)c(F)c4)oc3c2)c(OC)c1OC	3%	0	-1%	i	nt
Cc1ccsc1-c1[nH]nc2ncc(-c3ccc(F)cc3)nc12	13%[87.6 µM]	13	15%[87.6 µM]	i	nt
Cc1nnc(-c2cc(N3CCN(c4ccccn4)CC3)ccn2)n1-c1ccccc1	5%[87.6 µM]	-8	-22%[87.6 µM]	i	nt
Cc1ccc(N2CC(NC(=O)c3ccco3)CC2=O)cc1C (stereo not given)	-2%	-25*	0%	i	-10%
O=C(Nc1noc2ccccc12)c1c(F)cccc1F	2%	-31*	?	i	?
CC1=C(C(=O)OC(C)C)C(c2cccc([N+](=O)[O-])c2)C(C(=O)OC2CN(C(c3ccccc3)c3ccccc3)C2)=C(N)N1 (stereo not given)	-10%[23.9 µM]	1	-41%[25.6 µM]	nt	0%
CNC(=O)c1cc(C2CC2)nc2c1c(C1CCCN(C(=O)c3ccc(Cl)cc3)C1)nn2C (stereo not given)	nt	-12	nt	nt	nt
CCOC(=O)Cn1c(=N)n(Cc2ccc(C(C)(C)C)cc2)c2ccccc21	?	-27*	?	?	2%
O=C(Nc1ccc2oc(-c3cccnc3)nc2c1)c1ccccc1F	14%	-30*	55%	?	?
COc1ccc(NC(=O)C2CCN(c3cnccn3)CC2)cc1OC	nt	nt	nt	i	nt
O=C(NCc1ccccc1F)C1CCc2nnc(-c3cccc(C(F)(F)F)c3)n21 (stereo not given)	4%	4	-32%	nt	nt
Cc1cccc(N2CCN(S(=O)(=O)c3csc(C(N)=O)c3)CC2)c1C	-7%	-42*	-12%	i	7.3µM*
COc1ccc(OC)c(NC(=O)CC2CCCCN(Cc3ccccc3)C2=O)c1 (stereo not given)	-7%	-4	?	nt	nt
CCN1/C(=C/C=C/c2sc3ccccc3[n+]2CC)Sc2ccccc21	0%[12.5 µM]	-36*	-76%[17 µM]	nt	?
O=C(NCc1cccs1)c1ccc2c(c1)sc1nc(-c3ccccc3)cn12	-16%	-25*	143%	?	?
O=c1cc(-c2cccnc2)oc2c(-c3ccc(O)c(F)c3)nccc12	0%[87.6 µM]	-14	31%[87.6 µM]	i	nt
O=C(NCc1nc(-c2cccc(F)c2)c(-c2ccccn2)[nH]1)[C@@H]1C[C@@H](O)CN1	-3%	-30*	2%	i	-7%
Cc1ccc([S+](=O)([O-])N2CCCC(C(=O)N3CCC4(CC3)CC(=O)Nc3ccccc3O4)C2)cc1 (stereo not given)	-26%	-1	-14%	nt	nt
CCCc1nnc(NC(=O)c2nc(S(=O)(=O)Cc3ccc(C)cc3)ncc2Cl)s1	28µM*	-33*	5µM*	?	?
O=C1CN([S+](=O)([O-])c2ccc(F)cc2)CC(O)CN1Cc1ccc(Cl)cc1 (stereo not given)	nt	-7	nt	nt	nt
SMILES	HEK293 viab	IP6K1 inh	SNCA expr inh	KDM5B inh	IP6K1 conf
COc1ccc(NC(=O)N2CCc3c(C(=O)NCCCN(C)C)cccc32)cc1	4%	-7	?	i	nt
O=C(CS)Nc1ccccc1	?	-27*	32%[25.6 µM]	nt	?
COc1ccc(CCNC(=O)c2c(C)noc2-c2ccccc2OC)cc1OC	8%	-10	6%	i	nt
COc1ccccc1-c1cccc(CN2CCCC(C(=O)NCC(F)(F)F)C2)c1 (stereo not given)	-1%	-3	-16%	nt	nt
Cc1ccc(NC(=O)CN2CCN(C(=O)CCc3ncc(-c4ccccc4)o3)CC2)cc1	nt	nt	nt	i	nt
COc1ccccc1CNC(=O)c1ccccc1C(=O)c1cccs1	nt	nt	nt	i	nt
CCCCCC(=O)Nc1ccc(-c2csc(NC)n2)cc1	nt	nt	nt	i	nt
COc1cccc(N2C(=O)NC(=NC3CCCCC3)C23CCCN(CC2CCCCC2)C3)c1 (stereo not given)	?	-26*	?	?	?
COCCN(C)C[C@@H]1CN(C(=O)c2ccc(-c3ccccc3)n2C)C[C@@H]1CO	12%	-34*	133%	i	-15%
Cc1ccc2nc(-c3ccc(C)c(C)c3)cc(C(=O)O)c2c1	nt	nt	nt	i	nt
O=C1[C@@H]2C[C@@H](CN2C2CCCC2)Oc2ccccc2N1Cc1ccccc1	5%[87.6 µM]	9	-12%[87.6 µM]	?	nt
Cn1cncc1C(N)(c1ccc(Cl)cc1)c1ccc2c(c1)c(-c1cccc(Cl)c1)cc(=O)n2C (stereo not given)	9.5µM*	-26*	nt	nt	?
CC(=O)c1cccc(Nc2nc(-c3cccc(C)c3)nc3ccccc23)c1	-5%	-39*	52%	?	?
O=C1CCN(CC(O)Cc2ccccc2)c2ccc(F)cc2CN1CC1CC1 (stereo not given)	nt	3	nt	nt	nt
Fc1cccc(CNc2nc(-c3ccccc3C(F)(F)F)nc3ccccc23)c1	nt	nt	nt	nt	-8%
CCC[C@H]1CN(C(=O)c2ccccc2Cc2ccc(C)cc2)C[C@@H]1N	-2%	-26*	11%	i	-6%
COCCCNC(=O)C1CCN(C(=O)c2ccc(-c3cccs3)cc2)CC1	nt	-10	nt	nt	nt
CC(C)COC(=O)N[C@@H]1C[C@@H]2CO[C@H](c3ccccc3)C[C@@H]2C1	nt	10	nt	nt	nt
CCCc1cc(NCCN(C)C)n2nc(C)c(-c3ccccc3)c2n1	nt	nt	nt	i	nt
Cc1ccccc1N1CCN(C2CCCN(C/C=C/c3ccc(F)cc3)C2)CC1 (stereo not given)	2%	-27*	4%	i	21%
Cn1cc(-c2cnc3[nH]cc(CC(=O)Nc4ccc(N5CCOCC5)cc4)c3c2)cn1	6%[87.6 µM]	-18	1%[87.6 µM]	?	nt
CC(C)CNc1ccc2c(n1)C(C)(C(=O)NC1CCN(C)CC1)CN(Cc1ccccc1)C2 (stereo not given)	-9%	0	-23%	i	nt
N#Cc1ccc(CN2CCC3(CC(=O)Nc4ccccc4N3)C2)cc1 (stereo not given)	-3%	13	11%	i	nt
O=S(=O)(c1cccc2nsnc12)N(Cc1ccccc1)C1CC1	nt	nt	nt	i	nt
CCC(=O)NCc1cc2c(nc1OC)CN(C1CCCC1)C2=O	18%	-33*	4%	?	-10%
Cc1cc(C(=O)NC2CC(c3nnc(CN(C)C)n3C)C2)c2c(C)noc2n1 (stereo not given)	16%	-29*	37%	i	-7%
CC(C)c1ccc(NC(=O)c2ccc(=O)n(Cc3ccccc3)c2)cc1	-23%	-28*	5%	?	-25%
CN1CCN(C(=O)Nc2cccc(Cl)c2)c2cccnc21	-1%	-32*	2%	?	-9%
CCc1ccc(N2CC(c3noc(-c4ccccc4)n3)CC2=O)cc1 (stereo not given)	3%	0	-20%	i	nt
